This is an account of results in PubChem BioAssay (NCI).

Some test systems named below: DU-145 prostate; K-562 leukemia; MALME-3M melanoma; MDA-MB-231 breast; RXF 393 renal; SF-268 CNS; SF-295 CNS; SF-539 CNS; UACC-257 melanoma; M14 melanoma.
Holding throughout (test): NCI-60 one-dose screen, 48 h (100 = growth as untreated, 0 = no growth, -100 = all killed)
Holding throughout (conditions): 10 µM unless noted

Structures are written as SMILES. “And” between values parts separate entries of the source, which are not always exact repeats. Identical values can stand only once. The panel holds about 83,000 compounds, 20% with a hit somewhere; the sample as a whole holds those more often.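 Plates (96-well) were seeded with cells, treated with compound at one concentration, and incubated for 48 hours before percent growth was determined.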 The source made the active and inactive calls. How the source made its calls: active means growth percent below 10; inactive means the rest.

`c1ccc2c(CC3=NCCN3)cccc2c1`: the growth was 123% (inactive) and 114% (inactive) in the assay on DU-145 prostate; 115% (inactive) and 107% (inactive) with K-562 leukemia; 104% (inactive) and 113% (inactive) in the assay on MALME-3M melanoma; 105% (inactive) and 109% (inactive) in the assay on MDA-MB-231 breast; 105% (inactive) and 102% (inactive) with RXF 393 renal; 114% (inactive) and 109% (inactive) in the assay on SF-268 CNS. Further, the growth is 94.3% (inactive) and 100% (inactive) in the assay with SF-295 CNS; 102% (inactive) and 95.8% (inactive) in the assay with SF-539 CNS; 101% (inactive) and 97.1% (inactive) in the assay on UACC-257 melanoma; 97.1% (inactive) and 99.3% (inactive) in the assay on M14 melanoma.
Consider `C#CCN(C)Cc1ccccc1`, for which the growth is 111% (inactive) with DU-145 prostate; 95.9% (inactive) and 94.2% (inactive) with K-562 leukemia; 100% (inactive) and 305% (inactive) in the assay on MALME-3M melanoma; 106% (inactive) and 89.6% (inactive) in the assay with MDA-MB-231 breast; 114% (inactive) and 96.6% (inactive) in the assay with RXF 393 renal; 107% (inactive) and 99.5% (inactive) in the assay on SF-268 CNS. Further, the growth in the assay on SF-295 CNS is 108% (inactive) and 98.1% (inactive); with SF-539 CNS, 97.8% (inactive); with UACC-257 melanoma it was 105% (inactive); in the assay on M14 melanoma it was 97.3% (inactive) and 96.8% (inactive).
Consider `O=C(Nc1ccc([N+](=O)[O-])cc1Cl)c1cc(Cl)ccc1O`, for which the growth in the assay with DU-145 prostate is 3.92% (active) and 17.7% (inactive); in the assay on K-562 leukemia it was 3.36% (active) and 12.4% (inactive); with MALME-3M melanoma it was -8.09% (active) and -27.3% (active); in the assay with MDA-MB-231 breast it was -43.3% (active) and -31.2% (active); in the assay on RXF 393 renal, -27.4% (active) and -21.6% (active); with SF-268 CNS, 5.52% (active) and 16.4% (inactive). Besides, the growth in the assay with SF-295 CNS was -56.8% (active) and -57.8% (active); in the assay on SF-539 CNS it was -16.5% (active) and 4.67% (active); in the assay on UACC-257 melanoma, -34.2% (active) and 3.09% (active); in the assay with M14 melanoma, -24.1% (active) and -34.4% (active).
For the molecule `Cc1c(Cl)cccc1NCN1C(=O)c2ccccc2C1=O`, the growth with DU-145 prostate was 115% (inactive); in the assay on K-562 leukemia, 109% (inactive); in the assay with MALME-3M melanoma, 104% (inactive); in the assay on MDA-MB-231 breast, 121% (inactive); in the assay on RXF 393 renal, 107% (inactive); in the assay with SF-268 CNS, 107% (inactive). The growth with SF-295 CNS was 102% (inactive); with SF-539 CNS, 102% (inactive); with UACC-257 melanoma it was 100% (inactive); in the assay with M14 melanoma it was 110% (inactive).
Regarding `O=C(O)C1(C(=O)O)CCC1.[NH2-].[NH2-].[Pt+2]`, the growth in the assay with DU-145 prostate is 127% (inactive) and 104% (inactive); in the assay on K-562 leukemia it was 65.9% (inactive); with MALME-3M melanoma it was 86.4% (inactive) and 94.2% (inactive); with MDA-MB-231 breast, 94.4% (inactive) and 8.97% (active); with RXF 393 renal it was 93.9% (inactive); in the assay with SF-268 CNS it was 118% (inactive) and 96.4% (inactive). Moreover, the growth was 103% (inactive) and 96.9% (inactive) with SF-295 CNS; 100% (inactive) and 89% (inactive) in the assay on SF-539 CNS; 102% (inactive) and 95.7% (inactive) with UACC-257 melanoma; 99.2% (inactive) and 104% (inactive) with M14 melanoma.
As to `Cc1cccc(/C=C\C(=O)c2ccccc2)c1`, the growth with DU-145 prostate was 99.9% (inactive) and 104% (inactive); in the assay on K-562 leukemia it was 67% (inactive) and 3.91% (active); in the assay with MALME-3M melanoma, 91.5% (inactive); with MDA-MB-231 breast, 94% (inactive) and 110% (inactive); in the assay with RXF 393 renal, 118% (inactive) and 96.8% (inactive); in the assay with SF-268 CNS, 105% (inactive) and 99.5% (inactive). Further, the growth in the assay with SF-295 CNS is 116% (inactive) and 95.7% (inactive); in the assay with SF-539 CNS it was 112% (inactive) and 108% (inactive); with UACC-257 melanoma, 102% (inactive) and 109% (inactive); with M14 melanoma, 98.5% (inactive).
As for `O=Nc1ccc(O)cc1`, the growth was 97.1% (inactive) and 114% (inactive) with DU-145 prostate; 109% (inactive) and 98.1% (inactive) in the assay on K-562 leukemia; 107% (inactive) and 135% (inactive) in the assay with MALME-3M melanoma; 84.9% (inactive) and 68.5% (inactive) in the assay on MDA-MB-231 breast; 99.3% (inactive) and 112% (inactive) with RXF 393 renal; 88.7% (inactive) and 93.4% (inactive) in the assay with SF-268 CNS. The growth with SF-295 CNS is 99.5% (inactive) and 105% (inactive); with SF-539 CNS, 90.2% (inactive) and 91.5% (inactive); in the assay with UACC-257 melanoma it was 108% (inactive) and 96.8% (inactive); in the assay with M14 melanoma, 97.8% (inactive) and 102% (inactive).
In the case of `Cc1ccc2nc3c(nc2c1)-c1cccc2cccc-3c12`, the growth in the assay with DU-145 prostate was 86.4% (inactive); in the assay with K-562 leukemia, 97.5% (inactive); in the assay on MALME-3M melanoma, 124% (inactive); with MDA-MB-231 breast it was 75.8% (inactive); in the assay with RXF 393 renal, 85.2% (inactive); with SF-268 CNS it was 89.2% (inactive). In addition, the growth was 102% (inactive) in the assay on SF-295 CNS, 85.4% (inactive) in the assay with SF-539 CNS, 106% (inactive) in the assay on UACC-257 melanoma and 102% (inactive) with M14 melanoma.
Turning to `COc1cc(Nc2nc3ccccc3nc2NS(=O)(=O)c2ccc(NC(=O)c3ccc(C)c(OC)c3)cc2)cc(OC)c1`, the growth in the assay on DU-145 prostate is 63.2% (inactive) and 12.9% (inactive); in the assay on K-562 leukemia, 63% (inactive) and 29.3% (inactive); in the assay on MALME-3M melanoma, 30.7% (inactive) and -18.6% (active); with MDA-MB-231 breast, 77.2% (inactive) and 13.5% (inactive); in the assay on RXF 393 renal it was 75.1% (inactive) and -38.8% (active); in the assay on SF-268 CNS it was 54.8% (inactive) and 18.2% (inactive). Moreover, the growth with SF-295 CNS was 41.7% (inactive) and -32.8% (active); in the assay on SF-539 CNS, 62.7% (inactive) and -35.7% (active); with UACC-257 melanoma it was 74.7% (inactive) and -18.8% (active); in the assay with M14 melanoma, 64.1% (inactive) and 8.75% (active).
As to `ClC/C=C/CSc1ncnc2nc[nH]c12`, the growth in the assay on DU-145 prostate is 110% (inactive) and 116% (inactive); in the assay with K-562 leukemia, 82.1% (inactive) and 73.3% (inactive); in the assay on MALME-3M melanoma, 116% (inactive) and 95.9% (inactive); in the assay on MDA-MB-231 breast, 109% (inactive) and 96.3% (inactive); in the assay on RXF 393 renal, 109% (inactive) and 141% (inactive); with SF-268 CNS it was 103% (inactive) and 119% (inactive). Further, the growth with SF-295 CNS is 101% (inactive) and 117% (inactive); in the assay with SF-539 CNS it was 101% (inactive) and 103% (inactive); with UACC-257 melanoma it was 118% (inactive) and 104% (inactive); in the assay with M14 melanoma, 104% (inactive) and 103% (inactive).
Take `O=C(N/N=C/c1ccccc1)N/N=C/c1ccccc1`: the growth in the assay with DU-145 prostate is 131% (inactive) and 109% (inactive); in the assay on K-562 leukemia, 95% (inactive); with MALME-3M melanoma, 94.4% (inactive) and 107% (inactive); with MDA-MB-231 breast, 106% (inactive); with RXF 393 renal, 107% (inactive) and 98.5% (inactive); in the assay on SF-268 CNS, 112% (inactive) and 100% (inactive). Also, the growth with SF-295 CNS is 92.4% (inactive) and 105% (inactive); in the assay with SF-539 CNS, 100% (inactive) and 98.3% (inactive); with UACC-257 melanoma, 90.3% (inactive) and 106% (inactive); in the assay with M14 melanoma, 123% (inactive) and 115% (inactive).
On to `Cc1cc(N=Nc2ccc(C)c(N=Nc3cc(C)c(N)cc3N)c2)c(N)cc1N`, for which the growth was 107% (inactive) and 90.9% (inactive) in the assay with DU-145 prostate; 75.9% (inactive) and 34.5% (inactive) in the assay on K-562 leukemia; 89.3% (inactive) and 98.5% (inactive) with MALME-3M melanoma; 68.6% (inactive) and 73.3% (inactive) with MDA-MB-231 breast; 91.1% (inactive) and 89.1% (inactive) in the assay with RXF 393 renal; 98.9% (inactive) and 80.7% (inactive) with SF-268 CNS. Besides, the growth with SF-295 CNS is 98.6% (inactive) and 66% (inactive); in the assay on SF-539 CNS, 87.9% (inactive) and 99.8% (inactive); in the assay with UACC-257 melanoma it was 91.4% (inactive) and 89.9% (inactive); in the assay with M14 melanoma, 90.8% (inactive) and 65.4% (inactive).
For `CCOc1ccc(Nc2c3ccccc3nc3ccccc23)cc1`, the growth with DU-145 prostate was 104% (inactive) and 23.1% (inactive) and 35.2% (inactive); in the assay on K-562 leukemia, 81.3% (inactive) and 6.44% (active) and 3.81% (active); in the assay on MALME-3M melanoma it was 99% (inactive) and 5.36% (active) and 13.2% (inactive); in the assay with MDA-MB-231 breast, 94.2% (inactive) and 45.9% (inactive) and 48.4% (inactive); in the assay with RXF 393 renal, 83.7% (inactive) and -4.09% (active) and 10% (active); in the assay on SF-268 CNS it was 108% (inactive) and 34.7% (inactive) and 45.7% (inactive). Further, the growth with SF-295 CNS was 65.7% (inactive) and 28.8% (inactive) and 17.1% (inactive); with SF-539 CNS, 94.5% (inactive) and 17.9% (inactive) and 11% (inactive); with UACC-257 melanoma, 96% (inactive) and 24.7% (inactive) and 44.7% (inactive); in the assay on M14 melanoma, 95% (inactive) and 19.4% (inactive) and 40.4% (inactive).
Take `CC(C)(O)Cn1cc(-c2ccc3nc(OC4CC4)ccc3c2)c2c(N)ncnc21`: the growth in the assay on DU-145 prostate was 102% (inactive) and 75.6% (inactive); in the assay on K-562 leukemia, 88% (inactive) and 35.8% (inactive); in the assay with MALME-3M melanoma, 70.2% (inactive) and 44.2% (inactive); in the assay with MDA-MB-231 breast, 69.2% (inactive) and 46.4% (inactive); in the assay on RXF 393 renal, 73.3% (inactive) and 50.5% (inactive); with SF-268 CNS it was 91.2% (inactive) and 57.1% (inactive). Also, the growth was 79.2% (inactive) and 56.7% (inactive) in the assay with SF-295 CNS; 81.6% (inactive) and 58.6% (inactive) in the assay on SF-539 CNS; 70.8% (inactive) in the assay on UACC-257 melanoma; 80.6% (inactive) and 62.3% (inactive) with M14 melanoma.
